{"source": "PubChem BioAssay (NCATS)", "assay_in_all_cases": "Cytotoxic Profiling of Annotated Libraries Using Quantitative High-Throughput Screening (AID 1296008); also: nearly all actives have a fitted effect of over 60% in size", "details_in_all_cases": "Five cell lines viability, CellTiter-Glo ATP luminescence, 48-72 h; max response: hits give low values", "key": {"HaCat": {"system": "HaCat", "summary_of_the_method": "(§1)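 Compounds were pin-transferred onto cells and incubated 48 or 72 hr at 37 degree Celsius, 95% humidity. CellTiter-Glo was added, plates sat 10 min at room temperature, then ATP-coupled luminescence was imaged as the viability read-out.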"}, "KB-3-1": {"system": "KB-3-1", "summary_of_the_method": "as §1"}, "NIH3T3": {"system": "NIH3T3", "summary_of_the_method": "as §1"}}, "note": "Results filed as inconclusive are left out. Active and inactive are the calls of the source. Calls follow the shape of the dose curve; as a rule, active = well fitted inhibition curve with a large enough effect; inconclusive = small, poorly fitted or top-dose-only effect; inactive = flat fitted curve, though single readings scatter. % is scaled to controls: 0 for no effect and ±100 for the full control effect; potency is read from the fitted curve at half-maximal effect."}
{"smiles": "O=C(c1ccc2nccnc2c1)N1CCCCC1", "values": [{"measurement": "max response", "setting": "HaCat", "value": "-44.6% (inactive)"}, {"measurement": "outcome", "setting": "KB-3-1", "value": "inactive"}, {"measurement": "max response", "setting": "NIH3T3", "value": "-40.7% (inactive)"}]}
{"smiles": "CN[C@H](CC(C)C)C(=O)N[C@H]1C(=O)N[C@@H](CC(N)=O)C(=O)N[C@H]2C(=O)N[C@H]3C(=O)N[C@H](C(=O)N[C@H](C(=O)O)c4cc(O)cc(O)c4-c4cc3ccc4O)[C@H](O[C@H]3C[C@](C)(N)[C@@H](O)[C@H](C)O3)c3ccc(c(Cl)c3)Oc3cc2cc(c3O[C@@H]2O[C@H](CO)[C@@H](O)[C@H](O)[C@H]2O[C@H]2C[C@](C)(NCc3ccc(-c4ccc(Cl)cc4)cc3)[C@@H](O)[C@H](C)O2)Oc2ccc(cc2Cl)[C@H]1O", "values": [{"measurement": "max response", "setting": "HaCat", "value": "-0.936% (inactive)"}, {"measurement": "outcome", "setting": "KB-3-1", "value": "inactive"}, {"measurement": "max response", "setting": "NIH3T3", "value": "1.69% (inactive)"}]}
{"smiles": "CC(=O)O[C@H]1[C@@H](O)[C@H](O[C@H]2[C@@H]3C=CO[C@@H](O[C@H]4O[C@@H](CO)[C@H](O)[C@@H](O)[C@@H]4O)[C@@H]3[C@@]3(CO)O[C@@H]23)O[C@@H](C)[C@@H]1OC(=O)/C=C/c1ccccc1", "values": [{"measurement": "max response", "setting": "HaCat", "value": "-2.99% (inactive)"}, {"measurement": "outcome", "setting": "KB-3-1", "value": "inactive"}, {"measurement": "max response", "setting": "NIH3T3", "value": "-6.79% (inactive)"}]}
{"smiles": "CC(C)(C)C(=O)CN1C(=O)[C@H](NC(=O)Nc2cccc(C(=O)O)c2)CN(C2CCCCC2)c2ccccc21", "values": [{"measurement": "max response", "setting": "HaCat", "value": "-3.07% (inactive)"}, {"measurement": "outcome", "setting": "KB-3-1", "value": "inactive"}, {"measurement": "max response", "setting": "NIH3T3", "value": "1.3% (inactive)"}]}
{"smiles": "O=C(NCc1ccccn1)Nc1nnc(-c2ccco2)o1", "values": [{"measurement": "max response", "setting": "HaCat", "value": "1.95% (inactive)"}, {"measurement": "max response", "setting": "KB-3-1", "value": "3.97% (inactive)"}, {"measurement": "max response", "setting": "NIH3T3", "value": "3.06% (inactive)"}]}
{"smiles": "O=C(NCC(O)CO)c1ccncc1Nc1ccc(I)cc1F", "note": "(stereo not given)", "values": [{"measurement": "Potency", "setting": "HaCat", "value": "18.4 µM (active)"}, {"measurement": "outcome", "setting": "KB-3-1", "value": "inactive"}, {"measurement": "Potency", "setting": "NIH3T3", "value": "7.31 µM (active)"}]}
{"smiles": "CC(=O)OCC1(O)CCC2C(COC3OC(CO)C(O)C(O)C3OC(=O)/C=C/c3ccc(O)cc3)=COC(OC(=O)CC(C)C)C21", "note": "(stereo not given)", "values": [{"measurement": "max response", "setting": "HaCat", "value": "-35.1% (inactive)"}, {"measurement": "outcome", "setting": "KB-3-1", "value": "inactive"}, {"measurement": "max response", "setting": "NIH3T3", "value": "3.4% (inactive)"}]}
{"smiles": "CC1(C)CC2C(C1)C(C)(O)C13CC1(COC3=O)C2O", "note": "(stereo not given)", "values": [{"measurement": "max response", "setting": "HaCat", "value": "-11.6% (inactive)"}, {"measurement": "max response", "setting": "KB-3-1", "value": "-11% (inactive)"}, {"measurement": "max response", "setting": "NIH3T3", "value": "-6.54% (inactive)"}]}
{"smiles": "COC(=O)C[C@H]1C(C)(C)[C@H](OC(C)=O)C2CC3=C4CC(=O)O[C@@H](c5ccoc5)[C@]4(C)CCC3[C@@]1(C)C2=O", "note": "(stereo not given in full)", "values": [{"measurement": "max response", "setting": "HaCat", "value": "1.4% (inactive)"}, {"measurement": "max response", "setting": "KB-3-1", "value": "4.19% (inactive)"}, {"measurement": "max response", "setting": "NIH3T3", "value": "-4.77% (inactive)"}]}
{"smiles": "C=CC(C)(O)CC[C@H]1C(=C)CCC2[C@](C)(C(=O)O)CCC[C@@]21C", "note": "(stereo not given in full)", "values": [{"measurement": "max response", "setting": "HaCat", "value": "-5.99% (inactive)"}, {"measurement": "max response", "setting": "KB-3-1", "value": "0.39% (inactive)"}, {"measurement": "max response", "setting": "NIH3T3", "value": "2.59% (inactive)"}]}
